Reference: the supplement of paper PMC11732987, “Enantioselective OTUD7B fragment discovery through chemoproteomics screening and high-throughput optimisation” (Communications Chemistry, 2025)

How the values were obtained:
Assay in all cases: log2 ratio of Biotin-Ahx-Ub-VS probe labelling (fragment/DMSO); higher = less target engagement (more negative = stronger competition), active = hit call of the paper (q ≤ 0.05, log2 ratio ≤ -1)
Conditions in all cases: compound concentration: 200 uM; treatment time: 3 h
[1] = molecular target: USP34 (UniProt Q70CQ2)
Sequence of USP34 (Q70CQ2 whole entry, the tested form may be a part): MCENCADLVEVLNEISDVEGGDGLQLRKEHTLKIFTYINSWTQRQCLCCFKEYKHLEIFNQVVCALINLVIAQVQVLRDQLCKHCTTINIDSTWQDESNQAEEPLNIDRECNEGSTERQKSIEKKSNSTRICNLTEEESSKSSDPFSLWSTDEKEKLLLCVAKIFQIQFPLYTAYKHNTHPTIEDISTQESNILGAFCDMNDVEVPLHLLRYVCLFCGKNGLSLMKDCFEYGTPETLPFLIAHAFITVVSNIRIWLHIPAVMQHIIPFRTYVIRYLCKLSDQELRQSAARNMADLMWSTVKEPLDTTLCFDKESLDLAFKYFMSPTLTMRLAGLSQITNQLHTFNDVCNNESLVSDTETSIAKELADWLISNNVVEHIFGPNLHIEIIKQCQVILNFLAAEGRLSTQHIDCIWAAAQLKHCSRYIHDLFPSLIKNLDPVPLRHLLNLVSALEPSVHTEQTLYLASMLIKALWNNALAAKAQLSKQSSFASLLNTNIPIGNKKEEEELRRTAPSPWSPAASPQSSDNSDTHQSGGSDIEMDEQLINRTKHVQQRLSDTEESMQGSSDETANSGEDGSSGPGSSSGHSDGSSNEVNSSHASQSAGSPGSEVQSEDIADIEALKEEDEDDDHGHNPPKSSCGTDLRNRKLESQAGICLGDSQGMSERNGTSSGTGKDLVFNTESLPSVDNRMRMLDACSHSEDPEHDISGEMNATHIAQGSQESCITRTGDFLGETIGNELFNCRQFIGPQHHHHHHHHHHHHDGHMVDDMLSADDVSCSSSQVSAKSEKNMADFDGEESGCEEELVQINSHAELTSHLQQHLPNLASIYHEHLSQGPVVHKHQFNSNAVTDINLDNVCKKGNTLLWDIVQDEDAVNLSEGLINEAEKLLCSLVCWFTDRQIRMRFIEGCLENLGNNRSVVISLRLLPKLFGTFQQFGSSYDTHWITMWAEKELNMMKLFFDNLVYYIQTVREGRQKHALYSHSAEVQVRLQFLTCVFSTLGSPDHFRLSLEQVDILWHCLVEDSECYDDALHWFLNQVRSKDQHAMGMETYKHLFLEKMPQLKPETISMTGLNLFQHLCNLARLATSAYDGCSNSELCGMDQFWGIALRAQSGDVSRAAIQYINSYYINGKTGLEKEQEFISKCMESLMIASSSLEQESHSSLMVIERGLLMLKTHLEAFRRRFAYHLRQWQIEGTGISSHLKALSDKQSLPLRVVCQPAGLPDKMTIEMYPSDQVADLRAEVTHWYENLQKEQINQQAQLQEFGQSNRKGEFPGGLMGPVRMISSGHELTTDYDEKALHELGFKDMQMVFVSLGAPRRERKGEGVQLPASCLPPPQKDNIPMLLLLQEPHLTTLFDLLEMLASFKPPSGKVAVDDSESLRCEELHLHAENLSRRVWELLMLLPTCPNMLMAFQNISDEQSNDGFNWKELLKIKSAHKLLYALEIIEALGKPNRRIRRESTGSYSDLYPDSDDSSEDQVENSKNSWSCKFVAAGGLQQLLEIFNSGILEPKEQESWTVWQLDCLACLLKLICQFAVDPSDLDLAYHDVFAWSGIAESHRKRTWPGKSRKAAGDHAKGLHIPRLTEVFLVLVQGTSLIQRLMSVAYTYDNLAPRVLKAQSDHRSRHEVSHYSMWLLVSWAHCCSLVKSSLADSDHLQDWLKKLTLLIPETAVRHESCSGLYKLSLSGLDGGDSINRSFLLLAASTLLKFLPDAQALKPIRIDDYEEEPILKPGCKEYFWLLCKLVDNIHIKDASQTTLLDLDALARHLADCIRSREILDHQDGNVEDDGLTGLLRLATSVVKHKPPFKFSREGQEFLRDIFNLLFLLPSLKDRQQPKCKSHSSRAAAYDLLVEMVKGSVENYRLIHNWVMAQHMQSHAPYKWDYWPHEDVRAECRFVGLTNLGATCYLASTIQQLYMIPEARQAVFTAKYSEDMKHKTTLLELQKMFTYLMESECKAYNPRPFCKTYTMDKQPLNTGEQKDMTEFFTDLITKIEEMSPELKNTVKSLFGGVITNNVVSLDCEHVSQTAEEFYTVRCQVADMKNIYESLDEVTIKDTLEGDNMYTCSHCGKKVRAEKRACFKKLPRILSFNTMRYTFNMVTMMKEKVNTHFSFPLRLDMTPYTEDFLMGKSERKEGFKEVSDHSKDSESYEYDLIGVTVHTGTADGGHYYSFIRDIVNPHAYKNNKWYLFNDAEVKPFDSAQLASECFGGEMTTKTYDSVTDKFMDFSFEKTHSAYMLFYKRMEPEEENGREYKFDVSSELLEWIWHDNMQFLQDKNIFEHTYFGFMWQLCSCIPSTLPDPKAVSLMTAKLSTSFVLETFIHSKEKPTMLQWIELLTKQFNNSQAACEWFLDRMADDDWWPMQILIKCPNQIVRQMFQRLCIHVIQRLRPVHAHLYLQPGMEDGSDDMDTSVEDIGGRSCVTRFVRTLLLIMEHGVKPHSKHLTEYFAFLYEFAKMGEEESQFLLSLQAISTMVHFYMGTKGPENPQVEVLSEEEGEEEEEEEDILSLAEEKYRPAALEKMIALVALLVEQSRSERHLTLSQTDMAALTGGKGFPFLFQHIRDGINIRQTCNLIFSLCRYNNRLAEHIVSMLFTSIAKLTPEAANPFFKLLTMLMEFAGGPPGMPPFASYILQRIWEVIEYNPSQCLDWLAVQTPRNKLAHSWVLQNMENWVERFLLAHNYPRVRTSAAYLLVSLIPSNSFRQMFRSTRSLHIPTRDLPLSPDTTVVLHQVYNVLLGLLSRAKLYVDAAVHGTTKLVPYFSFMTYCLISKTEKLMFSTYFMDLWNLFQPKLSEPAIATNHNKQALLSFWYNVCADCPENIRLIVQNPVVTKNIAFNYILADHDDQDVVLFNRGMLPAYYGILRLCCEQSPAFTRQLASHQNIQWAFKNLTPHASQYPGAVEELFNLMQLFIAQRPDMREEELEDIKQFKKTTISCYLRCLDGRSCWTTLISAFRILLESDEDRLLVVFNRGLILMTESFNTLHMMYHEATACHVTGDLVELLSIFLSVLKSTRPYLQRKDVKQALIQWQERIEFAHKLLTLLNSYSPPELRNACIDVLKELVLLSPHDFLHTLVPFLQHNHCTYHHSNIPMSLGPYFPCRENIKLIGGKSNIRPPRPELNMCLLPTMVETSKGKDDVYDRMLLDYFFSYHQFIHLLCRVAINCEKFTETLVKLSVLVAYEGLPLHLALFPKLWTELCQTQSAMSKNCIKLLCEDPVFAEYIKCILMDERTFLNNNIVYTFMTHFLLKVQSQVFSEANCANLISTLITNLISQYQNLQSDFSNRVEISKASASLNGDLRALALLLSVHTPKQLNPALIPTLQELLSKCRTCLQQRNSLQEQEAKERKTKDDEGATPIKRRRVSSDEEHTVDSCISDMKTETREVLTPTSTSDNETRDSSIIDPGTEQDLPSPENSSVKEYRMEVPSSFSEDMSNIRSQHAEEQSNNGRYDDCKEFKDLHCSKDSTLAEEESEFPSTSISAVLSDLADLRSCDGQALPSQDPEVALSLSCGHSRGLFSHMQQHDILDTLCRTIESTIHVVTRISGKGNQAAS
Method in brief: (§1)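 Triplicate samples of HEK293T lysate, 495 µg each, received fragment at 200 µM or vehicle for 3 h, followed by Biotin-Ahx-Ub-VS (0.5 µM final) for 1 h. After NeutrAvidin enrichment of labelled DUBs and LysC/trypsin digestion, peptides were run by diaPASEF LC-MS/MS. The values are average log2 fragment/vehicle ratios from global-median-normalised Spectronaut label-free quantities, tested by unpaired t-test on proteins having ≥2 unique peptides.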

[2] = molecular target: T1, USP36 (UniProt Q9P275)
T1 sequence (whole entry): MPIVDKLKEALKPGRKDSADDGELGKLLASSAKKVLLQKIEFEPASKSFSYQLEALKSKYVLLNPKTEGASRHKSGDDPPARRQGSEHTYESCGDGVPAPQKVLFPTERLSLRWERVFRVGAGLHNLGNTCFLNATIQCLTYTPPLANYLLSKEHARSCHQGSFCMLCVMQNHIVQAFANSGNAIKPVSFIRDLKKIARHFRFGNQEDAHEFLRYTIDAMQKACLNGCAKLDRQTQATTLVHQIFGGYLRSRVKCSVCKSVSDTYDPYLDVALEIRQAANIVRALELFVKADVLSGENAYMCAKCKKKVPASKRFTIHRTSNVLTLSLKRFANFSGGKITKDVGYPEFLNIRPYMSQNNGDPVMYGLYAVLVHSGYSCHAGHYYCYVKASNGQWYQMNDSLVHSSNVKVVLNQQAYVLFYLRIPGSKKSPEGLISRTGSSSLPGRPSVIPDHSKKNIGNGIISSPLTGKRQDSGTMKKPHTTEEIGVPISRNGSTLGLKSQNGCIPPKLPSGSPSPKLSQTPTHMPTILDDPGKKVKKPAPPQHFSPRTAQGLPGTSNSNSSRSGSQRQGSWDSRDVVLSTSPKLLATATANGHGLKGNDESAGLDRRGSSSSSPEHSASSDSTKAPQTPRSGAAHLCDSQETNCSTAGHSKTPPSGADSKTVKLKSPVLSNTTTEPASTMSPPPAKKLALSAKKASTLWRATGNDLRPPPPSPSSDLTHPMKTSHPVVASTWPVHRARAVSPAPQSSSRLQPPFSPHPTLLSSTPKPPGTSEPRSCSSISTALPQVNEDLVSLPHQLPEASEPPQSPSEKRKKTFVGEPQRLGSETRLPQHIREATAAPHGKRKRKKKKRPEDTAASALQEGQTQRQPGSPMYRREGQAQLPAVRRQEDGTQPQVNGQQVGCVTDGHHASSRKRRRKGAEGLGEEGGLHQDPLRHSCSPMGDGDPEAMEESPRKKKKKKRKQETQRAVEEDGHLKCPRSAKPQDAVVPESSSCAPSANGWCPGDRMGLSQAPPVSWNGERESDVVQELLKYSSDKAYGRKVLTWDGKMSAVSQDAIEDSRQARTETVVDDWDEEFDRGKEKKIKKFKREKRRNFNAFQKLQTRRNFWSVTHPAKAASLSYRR
Method in brief: as §1

[3] = molecular target: T2, USP38 (UniProt Q8NB14)
T2 sequence (whole entry): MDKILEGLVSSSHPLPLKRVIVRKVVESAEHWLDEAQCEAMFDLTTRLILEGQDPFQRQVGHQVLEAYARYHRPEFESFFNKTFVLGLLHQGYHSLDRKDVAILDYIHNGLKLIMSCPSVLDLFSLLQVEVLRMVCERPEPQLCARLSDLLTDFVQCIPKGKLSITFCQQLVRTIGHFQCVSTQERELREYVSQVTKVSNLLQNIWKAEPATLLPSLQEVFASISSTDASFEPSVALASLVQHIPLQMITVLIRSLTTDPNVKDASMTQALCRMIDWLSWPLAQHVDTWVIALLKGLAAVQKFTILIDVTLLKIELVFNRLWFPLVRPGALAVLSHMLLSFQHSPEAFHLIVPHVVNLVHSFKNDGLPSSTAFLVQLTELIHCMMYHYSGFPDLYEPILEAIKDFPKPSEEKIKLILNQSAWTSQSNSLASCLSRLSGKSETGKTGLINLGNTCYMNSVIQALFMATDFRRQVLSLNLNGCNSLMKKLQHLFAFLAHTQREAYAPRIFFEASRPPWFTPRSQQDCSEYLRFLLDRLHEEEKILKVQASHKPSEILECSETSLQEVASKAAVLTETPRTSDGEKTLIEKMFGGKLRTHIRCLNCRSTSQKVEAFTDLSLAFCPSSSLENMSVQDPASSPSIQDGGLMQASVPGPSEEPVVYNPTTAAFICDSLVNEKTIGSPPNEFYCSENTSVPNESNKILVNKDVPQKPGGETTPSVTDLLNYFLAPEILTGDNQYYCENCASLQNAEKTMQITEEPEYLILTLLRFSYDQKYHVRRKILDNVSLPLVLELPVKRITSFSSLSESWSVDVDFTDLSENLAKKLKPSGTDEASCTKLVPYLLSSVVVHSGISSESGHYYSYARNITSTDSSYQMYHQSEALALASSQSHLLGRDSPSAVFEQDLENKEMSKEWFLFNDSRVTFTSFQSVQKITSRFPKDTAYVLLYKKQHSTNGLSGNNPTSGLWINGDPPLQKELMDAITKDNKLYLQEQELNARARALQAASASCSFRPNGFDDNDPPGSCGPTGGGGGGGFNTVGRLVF
Method in brief: as §1

[4] = molecular target: T3, USP39 (UniProt Q53GS9)
T3 sequence (whole entry): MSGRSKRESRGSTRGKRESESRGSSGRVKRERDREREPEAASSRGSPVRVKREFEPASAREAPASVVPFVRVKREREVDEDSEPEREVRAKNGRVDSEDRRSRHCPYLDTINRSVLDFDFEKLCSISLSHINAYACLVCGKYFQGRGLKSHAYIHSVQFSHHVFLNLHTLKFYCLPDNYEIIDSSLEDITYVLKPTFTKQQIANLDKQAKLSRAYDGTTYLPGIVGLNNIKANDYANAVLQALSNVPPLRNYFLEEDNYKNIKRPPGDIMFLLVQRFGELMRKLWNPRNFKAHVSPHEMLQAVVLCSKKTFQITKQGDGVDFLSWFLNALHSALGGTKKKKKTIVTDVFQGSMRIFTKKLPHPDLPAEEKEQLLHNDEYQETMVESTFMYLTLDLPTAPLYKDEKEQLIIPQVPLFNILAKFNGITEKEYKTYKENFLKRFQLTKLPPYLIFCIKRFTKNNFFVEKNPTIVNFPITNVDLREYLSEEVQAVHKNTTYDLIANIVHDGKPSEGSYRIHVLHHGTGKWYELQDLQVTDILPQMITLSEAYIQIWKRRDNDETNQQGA
Method in brief: as §1

[5] = molecular target: T4, USP4 (UniProt Q13107)
T4 sequence (whole entry): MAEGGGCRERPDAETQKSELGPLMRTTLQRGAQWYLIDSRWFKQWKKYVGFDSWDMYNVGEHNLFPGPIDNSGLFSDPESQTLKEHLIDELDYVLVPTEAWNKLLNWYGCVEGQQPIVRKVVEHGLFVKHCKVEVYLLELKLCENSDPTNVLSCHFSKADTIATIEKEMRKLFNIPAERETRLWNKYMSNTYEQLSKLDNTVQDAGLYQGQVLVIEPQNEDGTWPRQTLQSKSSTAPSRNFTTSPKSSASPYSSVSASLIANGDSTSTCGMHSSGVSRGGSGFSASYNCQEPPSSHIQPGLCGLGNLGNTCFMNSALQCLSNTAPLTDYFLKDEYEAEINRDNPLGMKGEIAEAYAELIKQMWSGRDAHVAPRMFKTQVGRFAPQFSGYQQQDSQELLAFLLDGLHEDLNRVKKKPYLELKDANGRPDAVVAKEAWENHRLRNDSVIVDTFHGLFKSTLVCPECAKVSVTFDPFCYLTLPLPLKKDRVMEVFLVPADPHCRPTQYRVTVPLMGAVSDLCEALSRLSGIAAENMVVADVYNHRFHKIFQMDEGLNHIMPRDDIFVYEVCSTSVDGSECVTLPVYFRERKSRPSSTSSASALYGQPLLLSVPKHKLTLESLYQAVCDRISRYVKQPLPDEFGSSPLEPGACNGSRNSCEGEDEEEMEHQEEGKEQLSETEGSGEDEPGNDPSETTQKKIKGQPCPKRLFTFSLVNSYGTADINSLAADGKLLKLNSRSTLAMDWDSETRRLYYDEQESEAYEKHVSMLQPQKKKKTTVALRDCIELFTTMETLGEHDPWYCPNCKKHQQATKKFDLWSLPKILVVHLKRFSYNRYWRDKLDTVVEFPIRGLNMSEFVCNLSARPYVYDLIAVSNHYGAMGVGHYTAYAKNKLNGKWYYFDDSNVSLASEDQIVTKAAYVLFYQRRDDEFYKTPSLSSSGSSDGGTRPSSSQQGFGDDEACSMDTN
Method in brief: as §1

Measured: log2 ratio of Biotin-Ahx-Ub-VS probe labelling

CN(C)C(=O)c1ccc(NC(=O)CCl)cc1
inactive: [1] -0.218 | [2] 0.00972 | [3] -0.0389 | [4] 0.0586 | [5] -0.323
